MEKK3 PB1 HTS = modulators of MEKK3-MEK5 PB1 binding, primary screen, biochemical, wildtype MEKK3, multiplex bead flow cytometry, Alexa488-MEK5 | bead-based flow cytometry, Alexa488-MEK5 binding to MEKK3; actives lie on both sides; 0 = blocked by unlabeled MEK5, 100 = vehicle | 1.4% of 290,000 active | binding response (% of control), % at 10 µM | Mitogen-activated protein kinase kinase kinase 3 (Homo sapiens), Q99759;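 active = binding response more than 3 SD above or below the average of its plate-row segment, actives on both sides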;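 note: Alexa488 bead fluorescence after subtracting the streptavidin-only scavenger bead signal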
Rce1 inhib = yeast Rce1p protease inhibitors, primary screen, biochemical, fluorescence, cell-free homogeneous; CAAX prenyl protease 2 (Saccharomyces cerevisiae (strain ATCC 204508 / S288c)), Q03530; yeast membranes, quenched prenylated peptide cleavage fluorescence; calls only; 0.27% of 290,000 active; AID 2563, 2010;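 active = fall in fluorescence gain of 50% or more versus controls, with final raw signal at or below 3038400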
Target sequence (Q03530 whole entry, looked up): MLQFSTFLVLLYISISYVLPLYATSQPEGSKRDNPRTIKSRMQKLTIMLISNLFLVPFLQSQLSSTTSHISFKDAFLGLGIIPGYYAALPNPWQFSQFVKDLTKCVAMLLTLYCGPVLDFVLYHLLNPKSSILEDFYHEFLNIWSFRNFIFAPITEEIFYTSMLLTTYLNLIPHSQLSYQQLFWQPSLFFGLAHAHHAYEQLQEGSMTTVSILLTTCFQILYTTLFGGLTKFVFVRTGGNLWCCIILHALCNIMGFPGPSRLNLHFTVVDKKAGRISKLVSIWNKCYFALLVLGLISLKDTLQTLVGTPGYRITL
UBC13 inh = UBC13 polyubiquitin chain formation inhibitors, primary screen, biochemical, TR-FRET, uHTS. Ubiquitin-conjugating enzyme E2 N (Homo sapiens), P61088. inhibition, % at 20 µM. 0.47% of 330,000 active. AID 485273, 2010; in the data active = inhibition above about 45%, passing the limit was not always enough
Target sequence (P61088 whole entry, looked up): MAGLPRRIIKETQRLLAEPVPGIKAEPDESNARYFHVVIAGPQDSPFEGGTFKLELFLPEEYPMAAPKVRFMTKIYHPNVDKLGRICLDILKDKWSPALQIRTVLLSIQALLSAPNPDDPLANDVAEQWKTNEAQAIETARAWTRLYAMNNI
MEKK2 mut-MEK5 = MEK5 binding signal on mutant MEKK2 PB1, primary screen, biochemical, multiplex bead flow cytometry, Alexa488-MEK5 | Alexa488-MEK5 binding to MEKK2 mutant | percent response, % at 10 µM | 0.35% of 290,000 active | AID 1530, 2009; in the data active = percent response above about 24%, passing the limit was not always enough
MEKK2wt PB1 HTS = modulators of MEK5 binding to wildtype MEKK2, primary screen, biochemical, multiplex bead flow cytometry, Alexa488-MEK5; Mitogen-activated protein kinase kinase kinase 2 (Homo sapiens), Q9Y2U5; Alexa488-MEK5 binding to MEKK2 WT; actives lie on both sides; binding response (% of control), % at 10 µM; 1.1% of 290,000 active; AID 1531, 2009; in the data active = binding response below about 67% or above about 130%
MEKK2wt confirm = modulators of MEK5 binding to wildtype MEKK2, confirmation, biochemical, single concentration, multiplex bead flow cytometry; shares compounds with MEKK3 PB1 HTS; Alexa488-MEK5 binding to MEKK2 WT; actives lie on both sides; binding response (% of control), % at 10 µM; 2.4% of 5,900 active; AID 1892, 2009; in the data active = binding response below about 16% or above about 210%; inactive = in between
MEKK2mut-MEK5 = mutant MEKK2 PB1-MEK5 binding signal retest – biochemical, single concentration, multiplex bead flow cytometry, confirmation. shares compounds with MEKK3 PB1 HTS. Alexa488-MEK5 binding to MEKK2 mutant. 2% of 5,900 active. percent response, % at 10 µM; in the data active = percent response mostly above about 71%, no sharp cut-off; inactive = mostly below about 38%;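 note: higher means compound restores mutant binding toward wildtype level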
MEKK3-MEK5 inh = MEKK3 wild-type PB1 binding to MEK5, inhibitors, confirmation, biochemical, bead multiplex flow cytometry, single concentration, wildtype; shares compounds with MEKK3 PB1 HTS; Alexa488-MEK5 binding to MEKK3; active compounds read low; binding response (% of control), % at 10 µM; 1.8% of 5,900 active; AID 1894, 2009;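 active = binding response below 72% of control, or above a set upper limit, though filed actives all read lower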;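 note: lower values mean stronger disruption of MEK5 binding to MEKK3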
Each line names hits and unclear results; the compound was inactive in the other large screens (follow-up assays come after a bar, where shown); ! = not active in a repeat; [ ] = remark or other dose. Hits are enriched below; roughly 2.5% of the tested compounds scored in any of these assays.

CN(C)c1ccc(/C=C/c2cc[n+](C)c3ccccc23)cc1	MEKK3 PB1 HTS 70[inhibitor] (no result: Rce1 inhib, UBC13 inh, MEKK2wt PB1 HTS) | MEKK2wt confirm inactive | MEKK2mut-MEK5 inactive | MEKK3-MEK5 inh inactive
CCCCn1c(=O)c(C=Nc2cccnc2Cl)c(O)n(CCCCl)c1=O	Rce1 inhib active
CCOC(=O)c1c(C)n(Cc2ccccc2)c2ccc(OCC(O)Cn3nc(C)nc3C)cc12 (stereo unspecified)	none (no result: MEKK3 PB1 HTS, MEKK2 mut-MEK5, MEKK2wt PB1 HTS)
CC[n+]1c(/C=C/C=C/c2ccc(N(C)C)cc2)sc2ccccc21	MEKK2wt PB1 HTS -5.0
Cc1[nH]c2ccccc2c1C1=CCNCC1	MEKK2 mut-MEK5 144 | MEKK2wt confirm inactive | MEKK2mut-MEK5 inactive | MEKK3-MEK5 inh inactive
Cc1ccsc1C(=O)C1CCCN(Cc2c(C)nn(C(C)C)c2C)C1 (stereo unspecified)	none
COc1ccc(CCN(C)Cc2c(F)cccc2F)cc1OC	none
CN1C(=O)C(=Cc2ccc(OCC(=O)Nc3ccccc3)cc2)C(=O)N(C)C1=O	none
C#CCN(C)C(C)Cc1ccccc1 (stereo unspecified)	MEKK3 PB1 HTS 69[inhibitor], MEKK2wt PB1 HTS 61[inhibitor] | MEKK2wt confirm inactive | MEKK2mut-MEK5 inactive | MEKK3-MEK5 inh inactive
Cc1nn(Cc2ccccc2Cl)c(C)c1C(=O)OCC(=O)NC1CCS(=O)(=O)C1 (stereo unspecified)	none
CCCNC(=O)c1c(N)n(CC2CCCO2)c2nc3ccccc3nc12 (stereo unspecified)	MEKK3 PB1 HTS 123 | MEKK2wt confirm inactive | MEKK2mut-MEK5 inactive | MEKK3-MEK5 inh inactive
Cc1cccc(-n2c(-c3cccs3)nc3ccccc3c2=O)c1	MEKK3 PB1 HTS 130 | MEKK2wt confirm inactive | MEKK2mut-MEK5 inactive | MEKK3-MEK5 inh inactive
O=C1C2CCCN2C(c2ccc(Cl)cc2)N1c1ccccn1 (stereo unspecified)	none
C=CCN1C(=O)NC(=O)/C(=C/c2cc3c4c(c2)CCCN4CCC3)C1=O	MEKK2wt PB1 HTS 26[inhibitor] (no result: Rce1 inhib) | MEKK2wt confirm inactive | MEKK2mut-MEK5 inactive | MEKK3-MEK5 inh inactive
CC(=O)c1c(O)n(-c2cccc(Cl)c2)c(=O)[nH]c1=O (tested in a mixture with another compound)	MEKK3 PB1 HTS 128 | MEKK2wt confirm inactive | MEKK2mut-MEK5 inactive | MEKK3-MEK5 inh inactive
c1ccc2c(c1)CSc1ccccc1C2C1=NCCN1 (stereo unspecified)	none
CCOC(=O)C1C2c3ccccc3O[C@@]1(C)N=C1SCC(=O)N12 (stereo partly specified)	none
N#CC(C#N)=Cc1ccc(N2CCOCC2)cc1	none
CC1=C2C3OC(=O)C(C)C3CC[C@@]2(C)C=CC1=O (stereo partly specified)	none
CN(C)CCNC(=O)c1cccn(Cc2cc(C(F)(F)F)cc(C(F)(F)F)c2)c1=O	Rce1 inhib active
Cc1ccccc1-n1c(C)nc2sccc2c1=O	MEKK3 PB1 HTS 2.0[inhibitor], MEKK2wt PB1 HTS 3.0[inhibitor] | MEKK2wt confirm inactive | MEKK2mut-MEK5 inactive | MEKK3-MEK5 inh inactive
Fc1ccccc1CNCCc1c[nH]c2ccccc12	none
COC(=O)C1=Nc2ccccc2/C1=C\c1c(O)n(C)c(=O)n(C)c1=O	MEKK3 PB1 HTS 74[inhibitor], MEKK2wt PB1 HTS 55[inhibitor] | MEKK2wt confirm inactive | MEKK2mut-MEK5 inactive | MEKK3-MEK5 inh inactive
Cc1cc(NC(=O)CCC(=O)N2CCC3(CC2)OCCO3)no1	none
CCOC(=O)C(O)(c1ccc(NC(=S)NC(=O)c2ccc(Cl)cc2Cl)cc1)C(F)(F)F (stereo unspecified)	none
NCCc1c[nH]c2ccccc12	MEKK2wt PB1 HTS 138 (no result: Rce1 inhib) | MEKK2wt confirm inactive | MEKK2mut-MEK5 inactive | MEKK3-MEK5 inh inactive
CCOC(=O)c1c(C=O)c2ccccc2n1Cc1ccccc1F	none
CN[C@@H]1C[C@@H](c2ccc(Cl)c(Cl)c2)c2ccccc21	UBC13 inh 46, MEKK2wt PB1 HTS 142 | MEKK2wt confirm inactive | MEKK2mut-MEK5 inactive | MEKK3-MEK5 inh inactive
Cc1cc(C=C(C#N)C#N)ccc1N1CCCC1	MEKK2wt PB1 HTS 63[inhibitor] | MEKK2wt confirm inactive | MEKK2mut-MEK5 inactive | MEKK3-MEK5 inh inactive
C=Cc1ccc(Cn2c(C(=O)O)c(C=O)c3ccccc32)cc1	none
O=c1cccc2n1CC1CC2CN(S(=O)(=O)c2cc(Cl)ccc2Cl)C1 (stereo unspecified)	none
CCCCNC(C)Cc1ccccc1 (stereo unspecified)	none (no result: MEKK3 PB1 HTS, Rce1 inhib, MEKK2 mut-MEK5, MEKK2wt PB1 HTS)
CC/C(=N\NC(=O)Nc1ccccc1)c1c(O)n(Cc2ccccc2)c(=O)[nH]c1=O	MEKK3 PB1 HTS 132 | MEKK2wt confirm inactive | MEKK2mut-MEK5 inactive | MEKK3-MEK5 inh inactive
CCn1c(O)c(/C=N/N2CCOCC2)c(=O)n(CC)c1=S	MEKK3 PB1 HTS 143 | MEKK2wt confirm inactive | MEKK2mut-MEK5 inactive | MEKK3-MEK5 inh inactive
Cn1c(O)c(/C=C2\C=Nc3ccccc32)c(=O)n(C)c1=O	none
Cc1cccc(OCC(=O)N2CCN(Cc3ccc([N+](=O)[O-])cc3)CC2)c1	none
CN(C)c1ccc(/C=C/C=C/c2sc3ccccc3[n+]2C)cc1	MEKK2wt PB1 HTS 4.0
OC(c1ccccc1)(c1ccccc1)C1CCNCC1	MEKK2wt PB1 HTS 136 | MEKK2wt confirm inactive | MEKK2mut-MEK5 inactive | MEKK3-MEK5 inh inactive
CC(C)(C)c1cc([N+](=O)[O-])cc(C(C)(C)C)c1O	none
O=c1c2ccccc2nc(-c2cccs2)n1-c1ccccc1	none
O=C(CCC(=O)N1C[C@H]2C[C@@H](C1)c1cccc(=O)n1C2)NCc1ccc(F)cc1	none (no result: MEKK3 PB1 HTS, Rce1 inhib, MEKK2 mut-MEK5, MEKK2wt PB1 HTS)
CC(=O)OCC[N+](C)(C)C	Rce1 inhib active!

Screening results from PubChem BioAssay.
